In PubChem BioAssay (NCATS):
Inconclusive results are not listed. The source made the active and inactive calls.

Experiment: qHTS for identification of novel therapeutic agents for treatment of microphthalmiaassociated transcription factor (MiT) renal cell carcinoma (RCC) (AID 1963991)
Conditions: CellTiter-Glo, 48 h; for z-score: stronger effect = lower value
From the text: PI: Marston Linehan Ph.D.
Urologic Oncology Branch, Center for Cancer Research (CCR)
National Cancer Institute (NCI), National Institute of Health (NIH), Bethesda, Maryland
MiT-Renal Cell Carcinoma (RCC) is characterized by genomic translocations involving microphthalmia-associated transcription factor (MiT) family members TFE3, TFEB, or MITF. MiT-RCC represents a specific subtype of sporadic RCC that is predominantly seen in young patients and can present with heterogeneous histological features making diagnosis challenging. Moreover, the disease biology of this aggressive cancer is poorly understood and there is no accepted standard of care therapy for patients with advanced disease. Tumor-derived cell lines have been established from human TFE3-RCC providing useful models for preclinical studies. TFE3-RCC tumor derived cell lines and their tissues of origin were characterized by IHC and gene expression analyses. An unbiased high-throughput drug screen was performed to identify novel therapeutic agents for treatment of MiT-RCC. Potential therapeutic candidates were validated in in vitro and in vivo preclinical studies. Mechanistic assays were conducted to confirm the on-target effects of drugs. The results of a high-throughput small molecule drug screen utilizing three TFE3-RCC tumor-derived cell lines identified five classes of agents with potential pharmacological efficacy, including inhibitors of phosphoinositide-3-kinase (PI3K) and mechanistic target of rapamycin (mTOR), and several additional agents, including the transcription inhibitor Mithramycin A. Upregulation of the cell surface marker GPNMB, a specific MiT transcriptional target, was confirmed in TFE3-RCC and evaluated as a therapeutic target using the GPNMB-targeted antibody-drug conjugate CDX-011. […] The results of the high-throughput drug screen and validation studies in TFE3-RCC tumor-derived cell lines have provided in vitro and in vivo preclinical data supporting the efficacy of the PI3K/mTOR inhibitor.
SEQUENCE No. (e.g., 1, 2, 3, etc.); […] (e.g., Cells, Incubation, Reagent, etc.); VALUE; DESCRIPTION.
1; Cells; 3 uL; white, solid-bottom Grenier assay plate.
2; Compounds; 23 nL; Kalypsis pin-tool (Wako USA).
3; Incubation; 48 hr; 37 C, 5% CO2, 95% humidity.
4; Reagent; 3 uL; CellTiter-Glo reagent (Promega).
5; Incubation; 15 min; room temperature.
6; Detection; Luminescence; ViewLux plate reader (PerkinElmer).
NOTES (numbers refer to Sequence numbers above)
1. Quantitative high-throughput screening (qHTS) of 1912 pharmacologically defined small molecule compounds was conducted on three TFE3-fusion cell lines bearing three different fusion partners (UOK109, UOK124, UOK145). Briefly, 500 cells in complete growth media were plated into white, solid-bottom, 1536-well tissue culture treated plates (Grenier Cat. 789173-F) using a Multidrop Combi cassette dispenser.
2. Twenty-three nanoliter of 1912 pharmacologically defined small molecule compounds of the NCATS Mechanism Interrogation PlatE (MIPE) version 4.0 were added to each assay plate using a Pintool Dispenser (Wako) equipped with 1536 pin head.
3. Plates were covered with stainless steel gasketed lids and incubated for 48 hours at standard cell culture conditions.
4. Viability was assessed by adding 3uL of CellTiter-Glo detection reagent (Promega).
5. Plates were covered with gasket lids and incubated for 15 minutes at room temperature.
6. Luminescence was measured on a ViewLux plate reader (PerkinElmer). Post-screen data processing used DMSO controls as 100% viability and empty wells as 0% viability and dose response curve fitting was done for all 11 concentrations for each compound.

[1] = TFE3-RCC UOK109 viability, measured here: UOK109 Z-AUC
[2] = TFE3-RCC viability, measured here: UOK124 Z-AUC
[3] = TFE3-RCC viability, measured here: UOK145 Z-AUC
Potency is read from the fitted curve at half-maximal effect.

CN(C)c1ccc(C(=C2C=CC(=[N+](C)C)C=C2)c2ccc(N(C)C)cc2)cc1
Potency (TFE3-RCC UOK109 viability, active = Z-AUC below -0.8 in all three lines): 1180 nM (active) | z-score [1]: -1.93 | z-score [2]: -2.26 | z-score [3]: -1.8

Clc1ccccc1CN1CCc2sccc2C1
z-score [1]: 0.71 | z-score [2]: 0.609 | z-score [3]: 0.692

CCOC(=O)c1ccc(OC(=O)CCCCCN=C(N)N)cc1
z-score [1]: 0.377 | z-score [2]: 0.137 | z-score [3]: -0.125

COc1nc(N)nc2c1ncn2[C@@H]1O[C@H](CO)[C@@H](O)[C@@H]1O
z-score [1]: 0.831 | z-score [2]: 1.01 | z-score [3]: 0.757

NC(=O)c1ccc2[nH]ccc2c1
z-score [1]: 0.214 | z-score [2]: 0.789 | z-score [3]: -0.184

COc1c(N2CCNC(C)C2)c(F)cc2c(=O)c(C(=O)O)cn(C3CC3)c12 (stereo not given)
z-score [1]: 0.46 | z-score [2]: 0.931 | z-score [3]: 0.897

CC(C)C1CCC(C(=O)N[C@H](Cc2ccccc2)C(=O)O)CC1 (stereo not given in full)
z-score [1]: 0.399 | z-score [2]: 0.0648 | z-score [3]: 0.384

O=C(NCC1CN(c2ccc(N3CCOCC3=O)cc2)C(=O)O1)c1ccc(Cl)s1 (stereo not given)
z-score [1]: 0.607 | z-score [2]: 0.69 | z-score [3]: 0.507

NCCCC(O)(P(=O)(O)O)P(=O)(O)O
z-score [1]: 0.263 | z-score [2]: 0.663 | z-score [3]: 0.216

CN1CCN(c2c(F)cc3c(=O)c(C(=O)O)cn(CCF)c3c2F)CC1
z-score [1]: 1.29 | z-score [2]: -0.24 | z-score [3]: 0.785

O=P(O)(O)C(O)(Cc1cccnc1)P(=O)(O)O
z-score [1]: 0.388 | z-score [2]: 0.644 | z-score [3]: 0.537

CN(CCOc1ccc(CC2SC(=O)NC2=O)cc1)c1ccccn1 (stereo not given)
z-score [1]: 1.36 | z-score [2]: 0.588 | z-score [3]: 0.764

O=C(O)c1cccnc1
z-score [1]: 0.704 | z-score [2]: 0.528 | z-score [3]: 0.253
